This is an account of results in PubChem BioAssay (Tox21).

SMILES strings stand for the structures. Inconclusive results are not listed. Unmarked numbers belong to inactive results. Activity calls are given as the source filed them. Unless noted, calls come from the whole dose curve; as a rule, active = well fitted curve in the direction sought with a large enough effect in the repeat runs; inconclusive = weak or mixed curves; inactive = no such curve, though single readings can be large; an effect the other way counts as inactive or inconclusive.

A short description of test [1]: qHTS assay to identify small molecule agonists of the RXR signaling pathway - cell viability counter screen (AID 1159529). Note: series mostly up to about 77 µM; nearly all actives have a fitted effect of over 50% in size. A digest of the protocol:
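CellTiter-Glo luminescence gave viability in the wells also read for beta-lactamase. Cells (RXR-alpha-UAS-bla HEK 293T, 2% charcoal-stripped FBS medium) had 5 hr plating, then 16 hr compound exposure at 37 C; tetraoctyl ammonium bromide served as positive control.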
A general note: qHTS replaces the single test concentration by a dilution series.

The nature of test [2]: qHTS assay to identify small molecule antagonists of the retinoid acid receptor (RAR) signaling pathway - cell viability counter screen (AID 1159551). Note: nearly all actives have a fitted effect of over 35% in size. A digest of the protocol:
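C3RL4 cells were seeded overnight at 37 C, then treated with compounds plus 1 uM (final) retinol for 6 h at 37 C. Viability was read as ATP by CellTiter-Glo luminescence after 30 min at room temperature.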

Test [3] is described as follows: qHTS assay to identify small molecule antagonists of the retinoic acid receptor (RAR) signaling pathway (AID 1159552; note: nearly all actives have a fitted effect of over 50% in size). A digest of the protocol: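 Luminescent RARE reporter read-out in C3RL4 cells: 6 hr co-treatment at 37 C of test compounds with retinol at 1 uM final. Cells plated overnight beforehand; luciferase reagent incubated 30 min at room temperature before reading.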

Test [4] can be described thus: qHTS assay to identify small molecule agonists of the retinoic acid receptor (RAR) signaling pathway (AID 1159553). A digest of the protocol:
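C3RL4 cells carrying a RARE luciferase reporter were plated overnight at 37 C, then exposed to compounds in DMSO for 6 hr at 37 C and 5% CO2. Luminescence was read 30 min after luciferase reagent addition at room temperature.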

The nature of test [5]: qHTS assay to identify small molecule antagonists of the estrogen related receptor (ERR) signaling pathway from Tox21 library - cell viability counter screen (AID 1224834). Note: nearly all actives have a fitted effect of over 30% in size. The method, boiled down: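 ERR reporter cells were plated 6 h before compound addition, then exposed to test compounds in DMSO for 17.5 h at 37 C. Viability was read as CellTiter-Fluor fluorescence after a 30-minute incubation at 37 C.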

In test [6] the target is Luciferin 4-monooxygenase (Photinus pyralis) (UniProt P08659). Kind of test: qHTS assay to identify small molecule inhibitors of firefly luciferase (AID 1224835). Note: series mostly up to about 120 µM; nearly all actives have a fitted effect of over 25% in size. The method, boiled down:
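Inhibition of purified Photinus luciferase is measured by luminescence. Substrate levels (D-luciferin, ATP) sit at their KM values. Each compound is tested in a concentration series.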

Test [7] is described as follows: qHTS assay to identify small molecule agonists of the constitutive androstane receptor (CAR) signaling pathway - cell viability counter screen (AID 1224836). Note: series mostly up to about 92 µM; nearly all actives have a fitted effect of over 45% in size. A digest of the protocol: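 Cell viability multiplexed with the CAR agonist screen: CellTiter-Fluor fluorescence after 23 hr at 37 C. HepG2-CYP2B6-hCAR cells got compounds at 15 concentrations with PK11195 at 0.75 uM final.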

Test [8] in a line: qHTS assay to identify small molecule antagonists of the constitutive androstane receptor (CAR) signaling pathway - cell viability counter screen (AID 1224837). Note: series mostly up to about 92 µM; nearly all actives have a fitted effect of over 45% in size. A digest of the protocol:
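HepG2 cells stably expressing hCAR and a CYP2B6-2.2kb reporter were plated and pre-incubated 4 hr at 37 C/5% CO2, then given compounds at 15 concentrations plus 50 nM CITCO (final). After 23 hr, viability was read by CellTiter-Fluor fluorescence.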

For test [9], the target named is Nuclear receptor subfamily 1 group I member 3 (Homo sapiens) (UniProt Q14994). In words: qHTS assay to identify small molecule antagonists of the constitutive androstane receptor (CAR) signaling pathway (AID 1224838). Note: nearly all actives have a fitted effect of over 40% in size. A digest of the protocol: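 HepG2 cells stably co-transfected with hCAR and a CYP2B6-2.2kb luciferase reporter were seeded 4 h before compound addition at 15 concentrations. Cells were stimulated with 50 nM CITCO (final) for 24 h at 37 C; luciferase luminescence was then read.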

For test [10] the target is unchanged. In words: qHTS assay to identify small molecule agonists of the constitutive androstane receptor (CAR) signaling pathway (AID 1224839). For activation: series mostly up to about 92 µM. Note: nearly all actives have a fitted effect of over 15% in size. Note: potency is the fitted concentration of half-maximal effect. The method, boiled down: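 Luminescent ONE-Glo read-out after 24 hr, 37 C exposure of double-stable HepG2-CYP2B6-hCAR reporter cells to a 15-point compound series, in the presence of 0.75 uM PK11195 (final).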
Test [11] can be described thus: qHTS assay to identify small molecule antagonists of the estrogen related receptor signaling pathway with the pleiotropic PPARgamma coactivator (PGC) from Tox21 10K library - cell viability counter screen (AID 1224840; active = well fitted cell-killing curve with a large enough effect in the repeat runs, not every such curve was filed as active; note: nearly all actives have a fitted effect of over 40% in size). The method, boiled down:
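PGC/ERR cells were seeded at 2,000 cells/well and left 6 hours at 37 C/5% CO2 before pin-tool addition of compounds in DMSO. After 17.5 hours at 37 C, CellTiter-Fluor was added and fluorescence read 30 minutes later.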

Test [12] can be described thus: qHTS assay to identify small molecule antagonists of the estrogen related receptor signaling pathway with the pleiotropic PPARgamma coactivator (PGC) from Tox21 10K library (AID 1224841; call rule not given here; note: actives are mostly falling curves and most rising ones were filed inactive; nearly all actives have a fitted effect of over 50% in size; note: potency is the fitted concentration of half-maximal effect; for activity, negative = inhibition: series mostly up to about 92 µM). The method, boiled down:
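PGC/ERR reporter cells were seeded at 2,000 cells/well and held 6 hours at 37 C/5% CO2 before pin-tool addition of compounds in DMSO. After 18 hours at 37 C, One-Glo was added and luminescence read after 30 minutes at room temperature.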

For test [13], the target named is Thyrotropin receptor (Homo sapiens) (UniProt P16473). In words: qHTS assay to identify small molecule agonists of the thyroid stimulating hormone receptor (TSHR) signaling pathway (AID 1224843; calls by dose curve; note: nearly all actives have a fitted effect of over 45% in size). The method, boiled down:
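HEK293 cells stably bearing the thyrotropin receptor were plated at 800 cells/well and challenged with compound (30 min, RT). Accumulated cAMP was quantified via cAMP-d2 competing for cryptate-tagged antibody.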

The nature of test [14]: qHTS assay to identify small molecule antagonists of the estrogen related receptor (ERR) signaling pathway - cell viability counter screen (AID 1224818).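 Note: series mostly up to about 46 µM; viability measured after 17.5 h of compound exposure.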 A digest of the protocol:
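ERR reporter cells plated 6 h at 37 C/5% CO2, then compounds in DMSO pin-transferred and incubated 17.5 h at 37 C. Viability read as CellTiter-Fluor fluorescence after 30 min at 37 C.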

Test [15] can be described thus: qHTS assay to identify small molecule antagonists of the estrogen related receptor signaling pathway with the pleiotropic PPARgamma coactivator (PGC) cell viability counter screen (AID 1224822; note: series mostly up to about 46 µM). The method, boiled down: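 PGC/ERR cells were seeded at 2,000 cells/well, rested 6 h at 37 C/5% CO2, then given compounds in DMSO by pin tool and incubated 17.5 h at 37 C. Viability came from CellTiter-Fluor fluorescence after 30 min.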

Test [16] in a line: qHTS assay to identify small molecule antagonists of the estrogen related receptor (ERR) signaling pathway (AID 1224819;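 note: luminescence from an ERR-driven luciferase reporter measured with One-Glo reagent; series mostly up to about 46 µM; nearly all actives have a fitted effect of over 50% in size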). The method, boiled down:
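ERR reporter cells were plated at 2,000 cells/well and left 6 h at 37 C/5% CO2 before pin-tool transfer of compounds in DMSO. After 18 h at 37 C, One-Glo was added and luminescence was read 30 min later at room temperature.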

Test [17] is described as follows: qHTS assay to identify small molecule agonists of the estrogen related receptor (ERR) signaling pathway (AID 1224820). The method, boiled down:
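Quantitative HTS of the LOPAC library used NTP ERR reporter cells treated 18 h at 37 C. Signal is luminescence after One-Glo addition and a 30 min room-temperature incubation.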

Test [18] relates to estrogen-related receptor alpha (ERRalpha) with PGC-1alpha coactivator, human. In words: qHTS assay to identify small molecule antagonists of the estrogen related receptor signaling pathway with the pleiotropic PPARgamma coactivator (PGC) (AID 1224821; calls by dose curve). The method, boiled down: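 Quantitative HTS for antagonism: PGC/ERR cells received compounds after 6 h attachment and were incubated 18 h at 37 C, with luminescence (One-Glo) as the endpoint.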

A short description of test [19]: qHTS assay to identify small molecule agonists of the estrogen related receptor signaling pathway with the pleiotropic PPARgamma coactivator (PGC) (AID 1224823). The method, boiled down:
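Cell-based luciferase assay in the NTP-supplied PGC/ERR line, 2,000 cells/well; 18 h compound exposure at 37 C, luminescence after One-Glo.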

A short description of test [20]: qHTS assay to identify small molecule agonists of the estrogen related receptor signaling pathway with the pleiotropic PPARgamma coactivator (PGC) from Tox21 10K library (AID 1224842). Note: nearly all actives have a fitted effect of over 15% in size. A digest of the protocol:
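Luminescence from One-Glo (30 min, room temperature) measured after PGC/ERR cells had 18 h at 37 C with pinned compound (23 nL in DMSO). Cells had been seeded at 2,000 per well and pre-incubated 6 h.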
% is set by controls: 0 for no effect and ±100 for the full control effect.

Nuclear receptor subfamily 1 group I member 3 (Homo sapiens), sequence (Q14994 whole entry, looked up): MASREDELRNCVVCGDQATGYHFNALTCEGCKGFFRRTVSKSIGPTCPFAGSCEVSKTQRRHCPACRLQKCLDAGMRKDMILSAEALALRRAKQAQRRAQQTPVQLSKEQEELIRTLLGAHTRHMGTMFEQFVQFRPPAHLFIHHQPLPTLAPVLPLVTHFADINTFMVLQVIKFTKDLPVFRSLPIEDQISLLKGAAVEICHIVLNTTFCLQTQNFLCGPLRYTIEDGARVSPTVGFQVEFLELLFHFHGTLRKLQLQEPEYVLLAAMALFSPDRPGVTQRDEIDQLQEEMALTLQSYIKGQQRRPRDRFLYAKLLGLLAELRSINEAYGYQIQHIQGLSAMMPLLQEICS
Luciferin 4-monooxygenase (Photinus pyralis), sequence (P08659 whole entry, looked up): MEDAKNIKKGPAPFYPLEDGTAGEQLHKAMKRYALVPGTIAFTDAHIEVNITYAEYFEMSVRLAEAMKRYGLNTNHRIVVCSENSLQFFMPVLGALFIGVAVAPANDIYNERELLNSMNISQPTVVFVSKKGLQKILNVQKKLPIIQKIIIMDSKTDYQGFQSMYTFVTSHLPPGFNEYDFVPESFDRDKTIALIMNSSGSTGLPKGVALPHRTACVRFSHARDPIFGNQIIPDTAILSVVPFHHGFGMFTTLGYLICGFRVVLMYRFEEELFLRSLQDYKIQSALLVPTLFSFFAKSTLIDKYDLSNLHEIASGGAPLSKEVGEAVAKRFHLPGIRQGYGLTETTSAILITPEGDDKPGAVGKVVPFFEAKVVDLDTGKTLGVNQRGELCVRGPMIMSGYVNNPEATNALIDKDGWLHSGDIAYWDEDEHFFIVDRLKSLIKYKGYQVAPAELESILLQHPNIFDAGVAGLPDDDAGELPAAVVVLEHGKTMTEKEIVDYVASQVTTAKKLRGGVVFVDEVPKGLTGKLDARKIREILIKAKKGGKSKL
Thyrotropin receptor (Homo sapiens), sequence (P16473 whole entry, looked up): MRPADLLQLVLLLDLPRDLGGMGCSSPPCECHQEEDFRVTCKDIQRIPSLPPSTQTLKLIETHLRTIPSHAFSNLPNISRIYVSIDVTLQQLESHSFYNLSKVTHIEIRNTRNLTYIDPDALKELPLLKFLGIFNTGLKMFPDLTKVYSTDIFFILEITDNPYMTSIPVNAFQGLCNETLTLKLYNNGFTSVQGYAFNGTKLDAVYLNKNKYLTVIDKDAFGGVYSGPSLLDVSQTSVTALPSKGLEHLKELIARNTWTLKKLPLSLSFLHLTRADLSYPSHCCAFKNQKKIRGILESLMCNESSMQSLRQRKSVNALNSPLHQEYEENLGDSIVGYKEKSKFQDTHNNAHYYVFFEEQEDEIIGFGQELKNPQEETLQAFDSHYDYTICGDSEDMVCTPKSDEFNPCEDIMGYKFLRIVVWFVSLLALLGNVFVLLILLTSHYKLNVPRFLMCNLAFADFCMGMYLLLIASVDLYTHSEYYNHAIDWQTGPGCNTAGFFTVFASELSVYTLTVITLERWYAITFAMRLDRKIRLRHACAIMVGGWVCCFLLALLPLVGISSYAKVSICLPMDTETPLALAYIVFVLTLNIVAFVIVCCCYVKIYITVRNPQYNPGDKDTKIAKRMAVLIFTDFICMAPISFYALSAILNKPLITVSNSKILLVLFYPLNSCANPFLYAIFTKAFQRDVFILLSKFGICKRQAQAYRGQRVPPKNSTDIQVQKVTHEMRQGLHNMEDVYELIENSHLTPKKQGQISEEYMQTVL

Regarding `COC(C)(C)CCO`, the Potency result in test [1], in test [2], in test [3], in test [4], in test [5] and in test [6] was “inactive” in each case. Further, the Potency result in test [7], in [8], in [9], in [10], in test [11] and in test [12] was “inactive” throughout. For the same compound, the Potency result in test [13] is “inactive”.

Take `NCC(=O)O`: the figures for the activity change, negative = cytotoxicity in [1], in [2] and in [8] were 4.74% [at 15.8 µM], -0.228% [at 19 µM] and -8.8% [at 19 µM], respectively. Besides, the activity, negative = inhibition in test [3] is 0.472% [at 19 µM]; in [9], -5.57% [at 19 µM]. In [4], the Potency result was “inactive”. Further, the values for the viability change, negative = cytotoxic in test [5], in [7] and in test [11] were 2.45% [at 19 µM], -11.9% [at 19 µM] and 0.187% [at 19 µM], respectively. In addition, the activity change, negative = inhibition in test [6] was -0.476% [at 23.6 µM]. The activation in test [13] is -1.56% [at 19 µM].

Consider `Cc1[nH]c(C)c(Cl)c(=O)c1Cl`, for which the activity change, negative = cytotoxicity in test [1] is 7.97% [at 15.8 µM]; in [2], -2.2% [at 19 µM]; in test [8], 8.34% [at 19 µM]. The activity, negative = inhibition in test [3] was 3.44% [at 19 µM]. The Potency entry in test [4] is “inactive”. Further, the viability change, negative = cytotoxic was 0.386% [at 19 µM] in test [5], 3.99% [at 19 µM] in [7] and 12.2% [at 19 µM] in test [11]. Also, the activity change, negative = inhibition in [6] was -1.3% [at 23.6 µM]. For the same compound, the activation in test [13] was 2.76% [at 19 µM].

For the compound `CCOC(=O)C(F)(F)F`, the Potency result in test [1], in [2], in test [3], in test [4], in [5] and in test [6] was “inactive” throughout. The Potency result in [7], in test [9], in test [11] and in test [13] was “inactive” each time.

With `OCCNCc1ccccc1`, the Potency entry in test [1], in test [2], in [3], in test [4], in test [5] and in test [6] was “inactive” in each case. Also, the Potency entry in [7], in [8], in [9] and in [11] was “inactive” in each case.

Consider `COCC(C)OC(C)=O` (stereo not given), for which the Potency entry in test [1], in [2], in test [3], in test [4], in [5] and in test [6] was “inactive” each time. Also, the Potency result in test [7], in test [9], in [10] and in test [11] was “inactive” throughout.

Regarding `Nc1ccccc1S(=O)(=O)c1ccccc1`, the Potency result in test [1], in [2], in [3], in test [4], in test [5] and in test [6] was “inactive” throughout. Moreover, the Potency entry in test [7], in test [9], in test [11] and in test [13] was “inactive” throughout. The Potency in test [10] was 68.6 µM (active).

For `CCCCc1ncc(/C=C(\Cc2cccs2)C(=O)O)n1Cc1ccc(C(=O)O)cc1`, the Potency entry in test [1], in [2], in test [3], in test [4], in test [5] and in [6] was “inactive” each time. The Potency result in test [7], in test [8], in [10], in test [11] and in [13] was “inactive” in each case. In addition, the outcome in test [14] and in test [15] was inactive.

On to `COc1cc2nc(N(C)CCCNC(=O)C3CCCO3)nc(N)c2cc1OC` (stereo not given), for which the Potency result in test [1], in [2], in test [3], in test [4], in test [16] and in test [18] was “inactive” in each case. Besides, the Potency result in test [8], in test [11] and in [13] was “inactive” throughout. Further, the call in test [14], in test [17], in [15] and in test [19] was inactive. In addition, the Potency in [12] is 15 µM (active).

In the case of `NC(N)=NCCC[C@H](N)C(=O)O`, the activity change, negative = cytotoxicity in test [1] was 6.89% [at 6.97 µM]; in test [2], -0.0145% [at 8.39 µM]; in test [8] it was -4.98% [at 8.39 µM]. Also, the activity, negative = inhibition in test [3] was 5.45% [at 8.39 µM]; in [12] it was -5.77% [at 8.39 µM]. Also, the activation in [4] was 0.0873% [at 8.36 µM]; in test [20] it was -1.51% [at 8.39 µM]; in [13], -0.151% [at 8.39 µM]. The call in [14], in test [17], in test [15] and in test [19] was inactive. Further, the Potency result in test [16] and in test [18] was “inactive” throughout. Moreover, the results for the viability change, negative = cytotoxic in test [5], in test [7] and in [11] were 3.84% [at 8.39 µM], 0.813% [at 8.39 µM] and -6.77% [at 8.39 µM], respectively. Moreover, in test [6], the activity change, negative = inhibition is 0.418% [at 10.5 µM].
